From PubChem BioAssay (NCI)
This is part of a sample that, as a whole, favours compounds with a hit. Of some 83,000 tested, about 20% had one in any assay.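 For each line, cells grew in 96-well plates with the test compound present at a single concentration for 48 hours.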 A number with no mark means an inactive call. The source made the active and inactive calls. Rule for the calls: active = growth percent below 10; inactive = the rest.

What follows are molecules tested on MDA-MB-468 breast (assay: NCI-60 one-dose screen, 48 h (100 = growth as untreated, 0 = no growth, -100 = all killed)). Settings: 10 µM unless noted.

SMILES	growth
COc1ccncc1C#Cc1cncc(C(=O)Nc2ccc(CN3CCN(C)CC3)c(C(F)(F)F)c2)c1	73.1%
FC(F)(F)c1cc(N2CCCCC2)nc(NCCCNc2ccnc3cc(Cl)ccc23)n1	1.13% (active)
C/C(=N\Nc1ccc(Cl)cn1)c1ccccn1	-41% (active)
O=C1Nc2ccc(Cl)cc2/C1=N/N=C(c1ccccc1)c1ccccc1	107%
C[n+]1cc2cc(C(N)=O)[nH]c3c(=N)c(Cl)c(N)c1c23	53.3%
COC(=O)CCC1=C(C)/C(=C/c2[nH]c(-c3ccc[nH]3)cc2OC)N=C1C	45.2%
O=C1NC(=O)C2C(=O)NC(=O)C1C21CCc2ccccc21 (stereo unspecified)	101%
COc1ccc(C(=O)N2NC(=O)/C(=C/c3ccc(Br)cc3)N=C2c2ccccc2)cc1	91.8%
C=CCn1c(SCC(=O)Nc2ccc(C(=O)/C=C/c3ccc(Cl)cc3)cc2)nnc1-c1ccc(Br)cc1	79.1%
COc1ccc(-c2cc(NC(=O)Nc3ccc(O)cc3)no2)cc1	80.5%
Cc1cc2nc3c4cc(Cl)ccc4n(CCN(C)C)c3nc2cc1C	-42.1% (active)
Nc1c(C(=O)Nc2ccncc2)sc2nc3c(cc12)CCCCC3	54.2%
O=C(NC(=S)N1CC=CCC1)c1ccccc1	121%
OCc1cccnc1	102%
Cc1ccc2c(n1)C(=O)C(Cl)=C(Nc1cccc(C(F)(F)F)c1)C2=O	-65.2% (active)
CCCNC(=S)N/N=C(\C)c1ccccn1	-26.3% (active)
Cc1[nH]n(-c2ccccc2)c(=O)c1C=NC(=S)C(N)=S	95.9%
COC(=O)[C@]12CC[C@@H](C)[C@H](C)[C@@H]1C1=CC(=O)[C@@H]3[C@@]4(C)C[C@@H](O)[C@H](O)[C@@]5(C)COC(=C45)C[C@@]3(C)[C@]1(C)CC2	44.2%
O=C1/C(=C(/c2ccccc2)N2CCOCC2)Cc2ccccc21	-19% (active)
c1ccc(-c2cn3ccnc3c(-c3ccc4c(c3)ncn4C3CCCCC3)n2)cc1	112%
NC(=O)C1CC2C=CC1C2 (stereo unspecified)	109%
C=C(C[n+]1ccccc1)[C@@H]1CC[C@]2(C(=O)OC)CC[C@]3(C)[C@H](CC[C@@H]4[C@@]5(C)CCC(=O)C(C)(C)[C@@H]5CC[C@]43C)[C@@H]12	7.22% (active)
COc1cccc(C2C(C#N)=C(N)Oc3cc(OCCCCCC[P+](c4ccccc4)(c4ccccc4)c4ccccc4)ccc32)c1 (stereo unspecified)	-64.3% (active)
O=C1CSC(=S)N1Cc1cccnc1	47.6%
Cc1ccc(NC(=O)c2sc3nc4c(cc3c2N)C(=O)CCC4)cc1C	50.7%
CC12OC(CC(O)C1O)n1c3ccccc3c3c4c(c5c6ccccc6n2c5c31)C(=O)N(CCN1CCCC1)C4=O (stereo unspecified)	3.48% (active)
